Bioassay records: PubChem, several laboratories
PHOSPHO1 inh = PHOSPHO1 (human) inhibition | 1.1% of 290,000 active | recombinant PHOSPHO1, absorbance phosphatase assay | inhibition, % at 13.3 µM | AID 1565 | Q8TCT1; in the data active = inhibition above about 60%
Wnt act = activates Wnt/beta-catenin signaling in a reporter cell assay. activator, plate reader. activation, % at 9.35 µM. 1.2% of 300,000 active; in the data active = activation above about 30%, passing the limit was not always enough
esBAF inh = blocks esBAF chromatin remodeling in mouse ES cells | Bmi1-luciferase knock-in reporter, 24 h; 100% = twice the neutral-well signal | 2% of 350,000 active | AID 602393 | reporter increase, % at 12.5 µM; in the data active = activation above about 40%;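 also: a rise in the Bmi1 reporter signal indicates esBAF inhibition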
A3G deaminase = blocks human APOBEC3G single-stranded DNA deamination | Q9HC16 | recombinant A3G, ssDNA deamination FAM/TAMRA fluorescence | inhibition, % at 20 µM | 0.28% of 330,000 active | AID 493012;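 active = inhibition of at least 40% at 20 µM, with no more than 30% in the related APOBEC3A deaminase screen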
Target sequence (Q9HC16 whole entry, looked up): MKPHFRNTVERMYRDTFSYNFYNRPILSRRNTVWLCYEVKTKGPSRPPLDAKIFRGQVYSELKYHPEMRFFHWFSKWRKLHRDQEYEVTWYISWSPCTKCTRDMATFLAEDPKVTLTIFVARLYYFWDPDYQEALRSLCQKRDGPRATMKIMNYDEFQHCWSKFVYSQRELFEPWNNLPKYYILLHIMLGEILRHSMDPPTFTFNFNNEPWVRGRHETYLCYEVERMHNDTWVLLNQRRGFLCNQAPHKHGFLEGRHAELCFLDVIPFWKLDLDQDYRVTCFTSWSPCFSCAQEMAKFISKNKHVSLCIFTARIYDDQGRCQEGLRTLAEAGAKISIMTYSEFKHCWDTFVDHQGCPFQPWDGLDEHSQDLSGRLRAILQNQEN
MITF act = increases MITF-driven TRPM1 promoter luciferase signal; SK-MEL-5 TRPM1-promoter luciferase, 24 h; % of positive control, neutral wells = 0; activation, % at 12.5 µM; 0.75% of 300,000 active; AID 588334;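 active = mean activation of at least 80% with every replicate also reaching 80%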
A3A deaminase = human APOBEC3A DNA deaminase inhibition | P31941 | recombinant A3A, FAM/TAMRA ssDNA deamination fluorescence | inhibition, % at 20 µM | 0.41% of 330,000 active;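 active = at least 40% inhibition at 20 µM here, with at most 30% in a related deaminase screen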
Target sequence (P31941 whole entry, looked up): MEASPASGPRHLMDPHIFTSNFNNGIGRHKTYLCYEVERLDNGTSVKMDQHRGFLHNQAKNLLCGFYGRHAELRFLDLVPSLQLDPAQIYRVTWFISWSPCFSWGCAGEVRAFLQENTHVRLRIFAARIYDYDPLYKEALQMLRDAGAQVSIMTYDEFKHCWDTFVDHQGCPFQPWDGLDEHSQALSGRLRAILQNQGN
Of the large screens only hits and unclear results are named; the others gave an inactive call; ! = not confirmed by another sample. Hits are enriched below; roughly 3.6% of the tested compounds scored in any of these assays.

Cc1nn(-c2ccccc2)c(C)c1C(=O)Oc1ccccc1	esBAF inh 62.1, MITF act inconclusive
Cc1ccc(OCc2nnc(SCc3nc4ccccc4[nH]3)n2Cc2ccco2)cc1	PHOSPHO1 inh 84 (no result: Wnt act)
CCCCNC(=O)C1CCN(Cc2ccc(OCc3ccccc3)cc2)CC1	esBAF inh 51 (no result: Wnt act)
Cc1cccc(-c2nnc(-c3cccc4ccccc34)o2)c1	Wnt act 50.6 (no result: PHOSPHO1 inh, A3G deaminase, A3A deaminase)
O=C(c1ccncc1)N1C[C@H]2[C@@H](c3ccccc31)[C@H](CO)N2Cc1ccccc1F	none (no result: PHOSPHO1 inh, Wnt act, A3G deaminase, MITF act, A3A deaminase)
CC(=O)N(C)C[C@@H]1Oc2cc(-c3ccncc3)ccc2S(=O)(=O)N([C@@H](C)CO)C[C@@H]1C	none (no result: PHOSPHO1 inh, Wnt act, A3G deaminase, MITF act, A3A deaminase)
Cc1ccc(NC(=O)CCc2c(C)nn(-c3ccc(N4CCCCC4)nn3)c2C)cc1	none
Cc1cccc(C)c1OCc1cc(C(=O)N2CCN(c3ccc(F)cc3)CC2)no1	esBAF inh 44.8
C#CCn1cnc2c(cnn2-c2ccc(C)c(C)c2)c1=O	esBAF inh 66 (no result: Wnt act)
O=C(c1cc(COc2ccc(F)cc2Cl)on1)N1CCSCC1	esBAF inh 77.7
CCOc1ccccc1CNC(=O)c1cn(C)c(=O)c2c1c1ccccc1n2C	Wnt act 46.6
CCOC(=O)c1cnc(SCc2cccc(C)c2)nc1N	Wnt act 40.4 (no result: esBAF inh)
C[C@@H]1CCCCO[C@@H](CN(C)C(=O)C2CCCCC2)[C@H](C)CN([C@H](C)CO)C(=O)c2cc(NS(=O)(=O)c3cn(C)cn3)ccc2O1	none (no result: PHOSPHO1 inh, Wnt act, A3G deaminase, MITF act, A3A deaminase)
CN(C)c1ccc(/C=N/c2cc(-c3ccccc3)nn2-c2ccccc2)cc1	esBAF inh 62 (no result: MITF act)
COc1ccc(NC(=O)C2CCC(CNc3c(N4CCOCC4)c(=O)c3=O)CC2)cc1Cl (stereo not given)	none (no result: esBAF inh)
COc1ccc2nc(-c3ccccc3)[nH]c2c1	Wnt act 75.2 (no result: MITF act)
CCC(=O)Nc1ccc2c(c1)C(=O)N(C)C[C@H](OC)[C@H](C)CN(Cc1cccc(F)c1)[C@@H](C)CO2	none (no result: PHOSPHO1 inh, Wnt act, A3G deaminase, MITF act, A3A deaminase)
COc1cc(C(=O)NCCCc2nc3ccccc3n2Cc2cc(C)ccc2C)cc(OC)c1OC	none (no result: MITF act)
Cc1nc(CNC(=O)CC2C(=O)NCCN2Cc2ccc(F)cc2)cs1 (stereo not given)	PHOSPHO1 inh 66 (no result: esBAF inh)
O=c1c2ccccc2oc2cc(NCCCn3ccnc3)ccc12	MITF act inconclusive
O=[N+]([O-])c1ccc2nc(-c3ccc(Cl)cc3)n(OCc3ccccc3)c2c1	PHOSPHO1 inh 62.2, Wnt act 65.1, esBAF inh 68.2 (no result: MITF act)
O=C(NCc1ccc(F)cc1)C(c1ccncc1)N(C(=O)c1csnn1)C1CC1 (stereo not given)	none (no result: esBAF inh)
O=S(=O)(N[C@H]1CC[C@@H](CCn2cc(C3CC3)nn2)O[C@@H]1CO)c1ccc(Cl)cc1	none (no result: PHOSPHO1 inh, Wnt act, A3G deaminase, MITF act, A3A deaminase)
Cc1ccc(/C=C2/SC(=S)N(C3CCCCC3)C2=O)o1	none
CC(C)(CO)NC(=O)CCCOc1ccc(Cl)cc1Cl	esBAF inh 47.9 (no result: Wnt act)
O=C(NC(=S)NC1CCCCC1)c1ccc(F)cc1	esBAF inh 59.8
O=C(CCn1c(=S)[nH]c2cc3c(cc2c1=O)OCO3)N1CCc2ccccc2C1	PHOSPHO1 inh 66.4 (no result: Wnt act, esBAF inh, MITF act)
Cc1cc(C)n2c(Nc3ccc4c(c3)OCCO4)c(-c3ccc(C)o3)nc2n1	esBAF inh 83
CCOC(=O)C1(Cc2ccccc2Cl)CCN(C(=O)c2cc(C)on2)CC1	none
N#Cc1nc(-c2ccc(Cl)cc2)oc1NCCc1ccccn1	Wnt act 36.3
CC(C)(C)C(=O)NNC(=O)CCCOc1ccc(Cl)cc1Cl	none (no result: Wnt act)
COc1ccc(-n2ncc3c(Nc4cccc(C)c4)ncnc32)cc1	MITF act 120.2
C[C@H](CO)N1C[C@H](C)[C@H](CN(C)C(=O)NC2CCCCC2)Oc2ccc(NC(=O)NC3CCCCC3)cc2CC1=O	none (no result: PHOSPHO1 inh, Wnt act, A3G deaminase, MITF act, A3A deaminase)
C[C@@H]1CN([C@@H](C)CO)C(=O)Cc2cc(NS(C)(=O)=O)ccc2O[C@H]1CN(C)Cc1ccc(C(F)(F)F)cc1	none (no result: PHOSPHO1 inh, Wnt act, A3G deaminase, MITF act, A3A deaminase)
COc1cc(/C=C2\SC(=O)N(CC(=O)Nc3cccc(C)c3)C2=O)cc([N+](=O)[O-])c1O	PHOSPHO1 inh 62.2 (no result: esBAF inh, A3G deaminase, A3A deaminase)
COc1cc(SC)ccc1C(=O)Nc1cccc(C2OCCCO2)c1	esBAF inh 68.3
CCNC(=O)C[C@H]1CC[C@H]2[C@@H](COC[C@@H](O)CN2C(=O)Nc2ccc3c(c2)OCO3)O1	esBAF inh 53.3 (no result: PHOSPHO1 inh, Wnt act, A3G deaminase, MITF act, A3A deaminase)
COc1ccc(NC(=O)N(C)C[C@H]2Oc3ccc(NC(=O)Nc4ccc(F)cc4)cc3CC(=O)N([C@@H](C)CO)C[C@H]2C)cc1	none (no result: PHOSPHO1 inh, Wnt act, A3G deaminase, MITF act, A3A deaminase)
CCOC(=O)c1cnc(SCC(=O)c2ccccc2)nc1N	PHOSPHO1 inh 101.9, MITF act 96.8 (no result: Wnt act)
C(=N\Nc1nc2ccccc2[nH]1)/c1cccc2cccnc12	Wnt act 37 (no result: esBAF inh, MITF act)
CC(C)C#Cc1ccc2c(c1)O[C@H](CN(C)C(=O)Nc1ccccc1)[C@@H](C)CN([C@@H](C)CO)S2(=O)=O	none (no result: PHOSPHO1 inh, Wnt act, A3G deaminase, MITF act, A3A deaminase)
Cc1ccc(S(=O)(=O)N(C)C[C@@H]2Oc3ccc(NC(=O)Nc4c(C)noc4C)cc3C(=O)N([C@@H](C)CO)C[C@@H]2C)cc1	none (no result: PHOSPHO1 inh, Wnt act, A3G deaminase, MITF act, A3A deaminase)
CC(=O)NC1CCC(OC(=O)Nc2ccccc2)CC1 (stereo not given)	esBAF inh 53 (no result: PHOSPHO1 inh, A3G deaminase, A3A deaminase)
Cc1ccc(N2CCN(C(=S)c3ccc(N(C)C)cc3)CC2)cc1	PHOSPHO1 inh 66
CCC(=O)N(C)C[C@H]1Oc2ncc(C#CC3(O)CCCC3)cc2C(=O)N([C@@H](C)CO)C[C@H]1C	none (no result: PHOSPHO1 inh, Wnt act, A3G deaminase, MITF act, A3A deaminase)
COc1ccc(-c2nnc(SCc3ccccc3)n2N)cc1	MITF act 88 (no result: esBAF inh)
Cc1cc(=O)[nH]c(SCC(=O)Nc2ccccc2C)n1	none (no result: esBAF inh)
Cc1cccc(-c2nnc(-c3ccc4ccccc4c3)o2)c1	none (no result: PHOSPHO1 inh, A3G deaminase, A3A deaminase)
O=C(C[C@@H]1C[C@H]2c3cc(NC(=O)C4CCOCC4)ccc3O[C@H]2[C@H](CO)O1)NC1CCCC1	none (no result: PHOSPHO1 inh, Wnt act, A3G deaminase, MITF act, A3A deaminase)
Nc1n[nH]c(C2CCCCC2)n1	none (no result: esBAF inh, MITF act)
Cc1noc(C)c1NC(=O)Nc1ccc2c(c1)C(=O)N([C@@H](C)CO)C[C@H](C)[C@@H](CN(C)Cc1ccc(Oc3ccccc3)cc1)O2	none (no result: PHOSPHO1 inh, Wnt act, A3G deaminase, MITF act, A3A deaminase)
Cc1ccccc1N(C)S(=O)(=O)c1nnc(NC(=O)c2ccccc2F)s1	PHOSPHO1 inh 64.0
Brc1c(CSc2nc3ccccc3o2)nc2ncccn12	Wnt act 49 (no result: MITF act)
O=C1/C(=C/Nc2cccc([N+](=O)[O-])c2)CCc2ccccc21	Wnt act 90.3 (no result: esBAF inh)
C[C@@H]1CN([C@H](C)CO)C(=O)c2cc(/C=C/c3ccccc3)cnc2O[C@H]1CN(C)S(C)(=O)=O	none (no result: PHOSPHO1 inh, Wnt act, A3G deaminase, MITF act, A3A deaminase)
O=C1/C(=C\c2ccc(-c3ccccc3Cl)o2)SC(=S)N1CC1CCCO1 (stereo not given)	PHOSPHO1 inh 81 (no result: Wnt act, esBAF inh)
C[C@H]1CCCCO[C@@H](CN(C)Cc2ccc3c(c2)OCO3)[C@@H](C)CN([C@@H](C)CO)C(=O)c2cc(NC(=O)Nc3ccccc3)ccc2O1	none (no result: PHOSPHO1 inh, Wnt act, A3G deaminase, MITF act, A3A deaminase)
CCc1ccc(OCC(=O)O/N=C(\N)c2ccncc2)cc1	none (no result: esBAF inh)
O=C(CCCOc1ccc(Cl)cc1Cl)Nc1ccccc1C(=O)O	Wnt act inconclusive, esBAF inh 78.9
CCOC(=O)c1cnc(SC)nc1N	none
C=CCn1c(-c2cc(-c3ccccc3)sc2N)n[nH]c1=S	Wnt act 41.0 (no result: esBAF inh, MITF act)
Cc1ccc(S(=O)(=O)/N=C2/NC(=O)/C(=C\c3ccco3)S2)cc1	none (no result: Wnt act)
C[C@@H]1CN([C@H](C)CO)C(=O)c2cc(NC(=O)Nc3ccc4c(c3)OCO4)ccc2O[C@@H]1CN(C)S(=O)(=O)c1ccc(Cl)cc1	none (no result: PHOSPHO1 inh, Wnt act, A3G deaminase, MITF act, A3A deaminase)
